The source made the active and inactive calls. How the source made its calls: active means hit-call score of the fitted dose curve at least 0.9, where 1 is the maximum; inactive means score below 0.9.

The text below walks through data of PubChem BioAssay (EPA / NIEHS).

Chain of Fatty acid synthase (Homo sapiens) (P49327 whole entry, looked up): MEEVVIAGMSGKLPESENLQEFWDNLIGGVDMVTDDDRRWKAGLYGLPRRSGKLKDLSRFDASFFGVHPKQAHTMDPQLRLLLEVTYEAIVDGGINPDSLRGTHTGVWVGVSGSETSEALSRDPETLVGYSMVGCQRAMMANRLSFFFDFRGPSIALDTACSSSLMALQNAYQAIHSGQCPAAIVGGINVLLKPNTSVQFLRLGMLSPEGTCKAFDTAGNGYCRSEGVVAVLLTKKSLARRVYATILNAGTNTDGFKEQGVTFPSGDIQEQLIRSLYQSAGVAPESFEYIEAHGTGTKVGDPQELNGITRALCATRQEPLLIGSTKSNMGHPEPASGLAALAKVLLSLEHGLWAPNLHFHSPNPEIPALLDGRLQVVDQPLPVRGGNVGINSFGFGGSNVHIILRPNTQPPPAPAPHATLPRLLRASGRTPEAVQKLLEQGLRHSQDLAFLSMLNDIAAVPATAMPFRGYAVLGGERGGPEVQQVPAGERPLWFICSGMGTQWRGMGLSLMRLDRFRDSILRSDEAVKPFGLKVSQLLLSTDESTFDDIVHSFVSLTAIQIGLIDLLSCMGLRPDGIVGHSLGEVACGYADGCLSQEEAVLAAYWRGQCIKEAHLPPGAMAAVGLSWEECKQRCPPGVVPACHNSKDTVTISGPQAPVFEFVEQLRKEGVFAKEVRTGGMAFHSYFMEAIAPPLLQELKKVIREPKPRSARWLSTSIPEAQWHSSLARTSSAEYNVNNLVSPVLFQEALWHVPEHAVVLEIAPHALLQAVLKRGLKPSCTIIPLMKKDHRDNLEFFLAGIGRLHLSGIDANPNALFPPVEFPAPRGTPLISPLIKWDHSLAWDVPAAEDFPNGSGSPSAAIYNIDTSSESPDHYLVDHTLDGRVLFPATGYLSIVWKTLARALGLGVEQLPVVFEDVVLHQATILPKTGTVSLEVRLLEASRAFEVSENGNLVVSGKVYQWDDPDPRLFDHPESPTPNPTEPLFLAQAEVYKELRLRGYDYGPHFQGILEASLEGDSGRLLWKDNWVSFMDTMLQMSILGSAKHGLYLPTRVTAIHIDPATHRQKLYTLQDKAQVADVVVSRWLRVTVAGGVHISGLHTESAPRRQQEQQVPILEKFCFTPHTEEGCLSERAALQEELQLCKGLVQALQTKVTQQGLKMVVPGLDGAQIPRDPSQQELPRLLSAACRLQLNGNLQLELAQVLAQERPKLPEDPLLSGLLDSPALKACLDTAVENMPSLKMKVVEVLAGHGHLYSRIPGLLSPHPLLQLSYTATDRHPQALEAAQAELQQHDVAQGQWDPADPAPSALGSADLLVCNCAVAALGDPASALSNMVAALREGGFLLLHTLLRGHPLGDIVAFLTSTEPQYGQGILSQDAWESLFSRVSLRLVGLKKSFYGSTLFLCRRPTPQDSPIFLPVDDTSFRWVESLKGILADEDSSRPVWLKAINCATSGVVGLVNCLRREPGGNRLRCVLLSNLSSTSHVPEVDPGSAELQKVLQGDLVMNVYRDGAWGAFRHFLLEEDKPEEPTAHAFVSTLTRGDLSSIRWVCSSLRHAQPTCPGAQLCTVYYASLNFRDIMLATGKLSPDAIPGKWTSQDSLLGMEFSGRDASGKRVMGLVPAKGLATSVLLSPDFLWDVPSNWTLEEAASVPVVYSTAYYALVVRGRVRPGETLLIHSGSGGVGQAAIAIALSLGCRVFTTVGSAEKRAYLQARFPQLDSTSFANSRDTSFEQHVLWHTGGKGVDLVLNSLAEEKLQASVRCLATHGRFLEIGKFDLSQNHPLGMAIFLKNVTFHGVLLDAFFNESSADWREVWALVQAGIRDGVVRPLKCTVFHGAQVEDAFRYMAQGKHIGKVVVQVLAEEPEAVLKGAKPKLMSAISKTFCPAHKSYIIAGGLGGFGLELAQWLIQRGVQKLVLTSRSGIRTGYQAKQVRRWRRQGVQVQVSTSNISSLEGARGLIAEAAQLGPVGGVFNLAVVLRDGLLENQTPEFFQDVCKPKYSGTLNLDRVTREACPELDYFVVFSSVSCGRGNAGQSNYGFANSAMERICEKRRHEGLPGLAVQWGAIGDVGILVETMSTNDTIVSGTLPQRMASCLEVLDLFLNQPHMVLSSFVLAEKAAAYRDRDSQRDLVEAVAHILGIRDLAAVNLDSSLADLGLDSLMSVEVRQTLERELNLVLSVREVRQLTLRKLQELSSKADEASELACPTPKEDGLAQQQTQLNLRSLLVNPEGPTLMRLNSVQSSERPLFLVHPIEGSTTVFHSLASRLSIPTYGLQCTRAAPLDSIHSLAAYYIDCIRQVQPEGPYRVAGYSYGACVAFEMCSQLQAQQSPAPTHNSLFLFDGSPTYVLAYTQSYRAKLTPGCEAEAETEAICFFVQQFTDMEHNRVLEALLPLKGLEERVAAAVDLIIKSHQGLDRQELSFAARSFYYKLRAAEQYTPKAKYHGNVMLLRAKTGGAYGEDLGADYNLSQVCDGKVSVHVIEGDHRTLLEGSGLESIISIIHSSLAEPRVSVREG

Read-out in the first assay: Fatty acid synthase (Homo sapiens) (UniProt P49327)
Put plainly: LTEA_HepaRG_FASN: Life Technologies and Expression Analysis (LTEA) Assay for Fatty Acid Synthase (FASN) using HepaRG (AID 2283448).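 On AC50: differentiated human HepaRG liver cells in serum-free induction medium.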 The conditions noted are these: mRNA level, 48 h; actives raise or lower the signal. The gist of the method: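 FASN expression changes, up or down relative to 0.5% DMSO, were measured by qRT-PCR in human HepaRG cells after 48 h treatment with chemicals at eight concentrations (half-log steps from 100 uM).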
Turning to `COc1cccc(C(=O)NN(C(=O)c2cc(C)cc(C)c2)C(C)(C)C)c1C`, the outcome was inactive.

For `O=C(O)c1cc(Oc2ccc(C(F)(F)F)cc2Cl)ccc1[N+](=O)[O-]`, the compound was called inactive.

The term AC50 denotes the midpoint of the concentration-response curve, whichever way the signal moves. For the compound `Cc1cc(C2CC2)nc(Nc2ccccc2)n1`, the AC50 is 50 µM (active).

As for `CNC(=O)Oc1cccc2c1OC(C)(C)O2`, the compound was called inactive.

For the compound `CC(C1CC1)C(O)(Cn1cncn1)c1ccc(Cl)cc1` (stereo not drawn), the compound was called inactive.

`CSc1nnc(C(C)(C)C)c(=O)n1N`: the compound was called inactive.

On to `CCCOCC(=Nc1ccc(Cl)cc1C(F)(F)F)n1ccnc1`, for which the AC50 is 50 µM (active).

On to `COP(=O)(NC(C)=O)SC` (stereo not drawn), for which the result was inactive.

Consider `CCOC(=O)COc1cc(-c2nn(C)c(OC(F)F)c2Cl)c(F)cc1Cl`, for which the result was inactive.

As for `CN(C)C(=O)Nc1cccc(C(F)(F)F)c1`, the call was inactive.

For the compound `Nc1nc(N)nc(NC2CC2)n1`, the result was inactive.

As for `CN(C)NC(=O)CCC(=O)O`, the outcome was inactive.

For `CNC(=O)ON=C(SC)C(=O)N(C)C`, the call was inactive.

Turning to `CCc1cccc(C)c1N(C(=O)CCl)C(C)COC` (stereo not drawn), the result was inactive.

As to `CCOP(=S)(OCC)Oc1ccc2c(C)c(Cl)c(=O)oc2c1`, the compound was classed as inactive.

As for `CNc1cnn(-c2cccc(C(F)(F)F)c2)c(=O)c1Cl`, the AC50 is 18 µM (active).

As to `CC(C)[C@H](C(=O)O[C@H](C#N)c1cccc(Oc2ccccc2)c1)c1ccc(Cl)cc1`, the compound was called inactive.

Turning to `COc1ccc(C(=CC(=O)N2CCOCC2)c2ccc(Cl)cc2)cc1OC`, the compound was called inactive.

Regarding `CCOP(=O)(NC(C)C)Oc1ccc(SC)c(C)c1` (stereo not drawn), the compound was called inactive.

In the case of `CSc1nc(NC(C)C)nc(NC(C)C)n1`, the call was inactive.

`CCNc1nc(Cl)nc(NC(C)(C)C#N)n1`: the result was inactive.

Regarding `CNC(=O)ON=C(C)SC`, the call was inactive.

As to `Nc1c(Cl)cc([N+](=O)[O-])cc1Cl`, the AC50 is 16.9 µM (active).

With `CC(COc1ccc(Oc2ccccc2)cc1)Oc1ccccn1` (stereo not drawn), the AC50 was 30.5 µM (active).

Take `C#CC(C)(C)NC(=O)c1cc(Cl)cc(Cl)c1`: the AC50 was 0.0239 µM (active).

In the case of `CCCSP(=O)(OCC)Oc1ccc(Br)cc1Cl` (stereo not drawn), the compound was called inactive.

With `FC(F)C(F)(F)OCC(Cn1cncn1)c1ccc(Cl)cc1Cl` (stereo not drawn), the AC50 was 81.5 µM (active).

Turning to `C[Si](Cn1cncn1)(c1ccc(F)cc1)c1ccc(F)cc1`, the AC50 was 91.6 µM (active).

With `CCOP(=S)(OCC)Oc1cc(C)nc(C(C)C)n1`, the compound was called inactive.

For `CCCCN(CC)c1c([N+](=O)[O-])cc(C(F)(F)F)cc1[N+](=O)[O-]`, the compound was called inactive.

For the compound `C#CCC1=C(C)C(OC(=O)C2C(C=C(C)C)C2(C)C)CC1=O` (stereo not drawn), the outcome was inactive.

For `CCCSP(=O)(OCC)SCCC`, the result was inactive.

Consider `Cc1ccn2nc(S(=O)(=O)Nc3c(F)cccc3F)nc2n1`, for which the result was inactive.

Read-out in the next assay: Cyclin D2 (CCND2), CCND2 (gene 894)
Put plainly: LTEA_HepaRG_CCND2: Life Technologies and Expression Analysis (LTEA) Assay for Cyclin D2 (CCND2) using HepaRG (AID 2283449).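 Further: CCND2 transcript measured by TaqMan qRT-PCR and normalised to three housekeeping genes.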 The conditions noted are these: mRNA level, 48 h; actives raise or lower the signal. The gist of the method: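 Chemicals in 0.5% DMSO, eight half-log concentrations from 100 uM top, were applied in duplicate for 48 h to human HepaRG cells in serum-free induction medium. CCND2 mRNA by TaqMan qRT-PCR, normalised to ACTB/GAPDH/POLR2A; bidirectional fit versus DMSO.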
Consider `COc1cccc(C(=O)NN(C(=O)c2cc(C)cc(C)c2)C(C)(C)C)c1C`, for which the outcome was inactive.

Consider `O=C(O)c1cc(Oc2ccc(C(F)(F)F)cc2Cl)ccc1[N+](=O)[O-]`, for which the outcome was inactive.

For the compound `Cc1cc(C2CC2)nc(Nc2ccccc2)n1`, the compound was classed as inactive.

With `CC(C1CC1)C(O)(Cn1cncn1)c1ccc(Cl)cc1` (stereo not drawn), the compound was called inactive.

Turning to `CSc1nnc(C(C)(C)C)c(=O)n1N`, the compound was called inactive.

With `CCCOCC(=Nc1ccc(Cl)cc1C(F)(F)F)n1ccnc1`, the compound was called inactive.

With `CCOC(=O)COc1cc(-c2nn(C)c(OC(F)F)c2Cl)c(F)cc1Cl`, the compound was called inactive.

With `CN(C)C(=O)Nc1cccc(C(F)(F)F)c1`, the outcome was inactive.

Take `Nc1nc(N)nc(NC2CC2)n1`: the compound was classed as inactive.

For `CN(C)NC(=O)CCC(=O)O`, the compound was classed as inactive.

On to `CNC(=O)ON=C(SC)C(=O)N(C)C`, for which the call was inactive.

On to `CCc1cccc(C)c1N(C(=O)CCl)C(C)COC` (stereo not drawn), for which the outcome was inactive.

In the case of `CCOP(=S)(OCC)Oc1ccc2c(C)c(Cl)c(=O)oc2c1`, the compound was classed as inactive.

With `CNc1cnn(-c2cccc(C(F)(F)F)c2)c(=O)c1Cl`, the outcome was inactive.

Turning to `CC(C)[C@H](C(=O)O[C@H](C#N)c1cccc(Oc2ccccc2)c1)c1ccc(Cl)cc1`, the outcome was inactive.

For `COc1ccc(C(=CC(=O)N2CCOCC2)c2ccc(Cl)cc2)cc1OC`, the outcome was inactive.

For `CSc1nc(NC(C)C)nc(NC(C)C)n1`, the result was inactive.

With `CC1(C(=O)Nc2ccc(O)c(Cl)c2Cl)CCCCC1`, the call was inactive.

Regarding `CCNc1nc(Cl)nc(NC(C)(C)C#N)n1`, the compound was classed as inactive.

Take `CNC(=O)ON=C(C)SC`: the call was inactive.

For the compound `Nc1c(Cl)cc([N+](=O)[O-])cc1Cl`, the compound was called inactive.

As to `CC(COc1ccc(Oc2ccccc2)cc1)Oc1ccccn1` (stereo not drawn), the compound was classed as inactive.

`C#CC(C)(C)NC(=O)c1cc(Cl)cc(Cl)c1`: the outcome was inactive.

Turning to `CCCSP(=O)(OCC)Oc1ccc(Br)cc1Cl` (stereo not drawn), the compound was called inactive.

For `C[Si](Cn1cncn1)(c1ccc(F)cc1)c1ccc(F)cc1`, the compound was classed as inactive.

With `CCCCN(CC)c1c([N+](=O)[O-])cc(C(F)(F)F)cc1[N+](=O)[O-]`, the compound was classed as inactive.

For `C#CCC1=C(C)C(OC(=O)C2C(C=C(C)C)C2(C)C)CC1=O` (stereo not drawn), the result was inactive.

`CCOP(=S)(OCC)Oc1ccc([N+](=O)[O-])cc1`: the call was inactive.

On to `CCCSP(=O)(OCC)SCCC`, for which the outcome was inactive.

Consider `Cc1ccn2nc(S(=O)(=O)Nc3c(F)cccc3F)nc2n1`, for which the result was inactive.

Read-out in the next assay: Cyclin Dependent Kinase Inhibitor 1A (CDKN1A), CDKN1A (gene 1026)
Put plainly: LTEA_HepaRG_CDKN1A: Life Technologies and Expression Analysis (LTEA) Assay for Cyclin Dependent Kinase Inhibitor 1A (CDKN1A) using HepaRG (AID 2283450). The conditions noted are these: mRNA level, 48 h; actives raise or lower the signal. A digest of the protocol:
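Read-out is CDKN1A mRNA by TaqMan qRT-PCR, normalized to three housekeeping genes and fitted in both directions against the DMSO baseline. Human HepaRG cells were treated 48 h with test chemicals up to 100 uM in half-log steps, 0.5% DMSO.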
`COc1cccc(C(=O)NN(C(=O)c2cc(C)cc(C)c2)C(C)(C)C)c1C`: the compound was classed as inactive.

On to `O=C(O)c1cc(Oc2ccc(C(F)(F)F)cc2Cl)ccc1[N+](=O)[O-]`, for which the result was inactive.

Take `Cc1cc(C2CC2)nc(Nc2ccccc2)n1`: the call was inactive.

Take `CNC(=O)Oc1cccc2c1OC(C)(C)O2`: the compound was called inactive.

Take `CC(C1CC1)C(O)(Cn1cncn1)c1ccc(Cl)cc1` (stereo not drawn): the compound was called inactive.

With `CSc1nnc(C(C)(C)C)c(=O)n1N`, the outcome was inactive.

For `CCCOCC(=Nc1ccc(Cl)cc1C(F)(F)F)n1ccnc1`, the result was inactive.

In the case of `COP(=O)(NC(C)=O)SC` (stereo not drawn), the outcome was inactive.

As for `CCOC(=O)COc1cc(-c2nn(C)c(OC(F)F)c2Cl)c(F)cc1Cl`, the outcome was inactive.

With `CN(C)C(=O)Nc1cccc(C(F)(F)F)c1`, the call was inactive.

For the compound `Nc1nc(N)nc(NC2CC2)n1`, the compound was called inactive.

`CN(C)NC(=O)CCC(=O)O`: the compound was called inactive.

On to `CNC(=O)ON=C(SC)C(=O)N(C)C`, for which the call was inactive.

Take `CCc1cccc(C)c1N(C(=O)CCl)C(C)COC` (stereo not drawn): the call was inactive.

Turning to `CCOP(=S)(OCC)Oc1ccc2c(C)c(Cl)c(=O)oc2c1`, the compound was classed as inactive.

For the compound `CNc1cnn(-c2cccc(C(F)(F)F)c2)c(=O)c1Cl`, the compound was classed as inactive.

As to `CC(C)[C@H](C(=O)O[C@H](C#N)c1cccc(Oc2ccccc2)c1)c1ccc(Cl)cc1`, the compound was classed as inactive.

With `COc1ccc(C(=CC(=O)N2CCOCC2)c2ccc(Cl)cc2)cc1OC`, the result was inactive.

On to `CCOP(=O)(NC(C)C)Oc1ccc(SC)c(C)c1` (stereo not drawn), for which the call was inactive.

As for `CSc1nc(NC(C)C)nc(NC(C)C)n1`, the outcome was inactive.

On to `CC1(C(=O)Nc2ccc(O)c(Cl)c2Cl)CCCCC1`, for which the result was inactive.

As for `CCNc1nc(Cl)nc(NC(C)(C)C#N)n1`, the outcome was inactive.

Regarding `CNC(=O)ON=C(C)SC`, the call was inactive.

Regarding `Nc1c(Cl)cc([N+](=O)[O-])cc1Cl`, the result was inactive.

Consider `CC(COc1ccc(Oc2ccccc2)cc1)Oc1ccccn1` (stereo not drawn), for which the compound was called inactive.

On to `C#CC(C)(C)NC(=O)c1cc(Cl)cc(Cl)c1`, for which the compound was called inactive.

Take `CCCSP(=O)(OCC)Oc1ccc(Br)cc1Cl` (stereo not drawn): the compound was called inactive.

In the case of `FC(F)C(F)(F)OCC(Cn1cncn1)c1ccc(Cl)cc1Cl` (stereo not drawn), the AC50 is 33.6 µM (active).

For `C[Si](Cn1cncn1)(c1ccc(F)cc1)c1ccc(F)cc1`, the AC50 was 50 µM (active).

As to `CCOP(=S)(OCC)Oc1cc(C)nc(C(C)C)n1`, the result was inactive.

In the case of `CCCCN(CC)c1c([N+](=O)[O-])cc(C(F)(F)F)cc1[N+](=O)[O-]`, the outcome was inactive.

Consider `C#CCC1=C(C)C(OC(=O)C2C(C=C(C)C)C2(C)C)CC1=O` (stereo not drawn), for which the compound was called inactive.

As to `CCOP(=S)(OCC)Oc1ccc([N+](=O)[O-])cc1`, the compound was called inactive.

Regarding `CCCSP(=O)(OCC)SCCC`, the compound was called inactive.

As for `Cc1ccn2nc(S(=O)(=O)Nc3c(F)cccc3F)nc2n1`, the compound was called inactive.
